Consider 40 compounds from PubChem BioAssay (NCATS).

“And” between values parts separate entries of the source, which are not always exact repeats. Equal entries are not always repeated. Records with an inconclusive call do not appear. Values without a mark were called inactive. The source made the active and inactive calls. Calls follow the shape of the dose curve; as a rule, active = well fitted cell-killing curve with a large enough effect; inconclusive = small, poorly fitted or top-dose-only effect; inactive = flat fitted curve, though single readings scatter.
% is scaled to controls: 0 for no effect and ±100 for the full control effect.

The test can be described thus: Cellular viability qHTS for adrenocortical cancer (ACC) cell line SW-13 (AID 1963989). Also: nearly all actives have a fitted effect of over 65% in size.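 As to activity (max response): cells grown in serum-free medium with ITS supplement.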 Conditions: SW-13 ACC cells viability, CellTiter-Glo, 48 h; activity (max response): hits give low values. The text has this:
PI: Naris Nilubol, MD Surgical Oncology Program, National Cancer Institute (NCI) National Institute of Health (NIH), Bethesda, Maryland Adrenocortical cancer (ACC) is a rare malignancy with poor survival outcomes and few treatment options. Currently, mitotane is the only FDA-approved therapy for ACC. Although adjuvant radiation therapy is rarely utilized, it has the potential to improve survival in select cases. Through a quantitative high-throughput drug screen (qHTS), we identified auranofin (AF), a thioredoxin reductase (TXNRD) inhibitor, as a promising candidate drug. This study aims to evaluate whether AF can enhance the efficacy of radiation therapy in the treatment of ACC. Two human ACC cell lines, SW-13 and NCI-H295R, were screened using the National Center for Advancing Translational Sciences (NCATS) Pharmaceutical Collection (NPC) and the Mechanism Interrogation PlatE (MIPE) library (~4,991 compounds). CellTiter-Glo (Cat # G7570, Promega, Madison, WI) was utilized to measure cell viability. Described herein are the results of the corresponding viability assay.
PROTOCOL TABLE (as described by Inglese J, Shamu CE and Guy RK. 2007) SEQUENCE No. (e.g., 1, 2, 3, etc.); […] (e.g., Cells, Incubation, Reagent, etc.); VALUE; DESCRIPTION. 1; Cells; 5 uL; white, solid-bottom, 1536-well tissue-culture treated plates. 2; Time; overnight culture at 37C with 5% CO2. 3; Compounds and control; 23 nL; Kalypsis pin tool (Wako USA) equipped with a 1536-well pin head to transfer to the assay plates. 4; Time; 48 hours; 37C with 5% CO2. 5; Reagent; 4 uL; CellTiter-Glo luminescent substrate mix. 6; Time; 20 min at room temperature. 7; Detection; Luminescence; ViewLux plate reader NOTES (numbers refer to Sequence numbers above) 1. SW13 cells were harvested from a T175 flask and resuspended in ITS-supplemented DMEM serum-free medium at a concentration of 300 000 cells/mL. Then 5 uL of resuspended cells were dispensed into each well of white, solid-bottom, 1536-well tissue-culture-treated plates using a multidrop combi dispenser. The plates were covered with stainless steel gasket lids. 2-3. The plates were cultured overnight at 37C with 5% CO2. Twenty-three nL of compounds (eight selected concentrations from the NPC / MIPE) or positive control (10 mM stock of bortezomib) in DMSO was transferred to each well of the assay plate using a pin tool (Kalypsys, San Diego, CA, USA). The final concentration of the compounds in the 5 uL assay volume ranged from 0.5 nM to 46 uM. 4-6. After 48 hours of incubation at 37C and 5% CO2, 4 uL of CellTilter-Glo luminescent substrate mix (Promega, Madison, WI, USA) was added to each well. Then the plates were incubated for 20 minutes at room temperature. 7. After incubation, luminescence was measured using a ViewLux plate reader (PerkinElmer, Waltham, MA, USA) with a clear filter was used to measure the number of metabolically competent cells. To determine compound activity in the qHTS assay, the titration-response data for each sample was plotted and modeled by a four-parameter logistic fit yielding IC50 and efficacy (maximal response) values. […] REFERENCES: Inglese J, Shamu CE and Guy RK, Reporting data from high throughput screening of small molecule libraries, Nature Chemical Biology, 2007, 3(8): 438-441. doi.org/10.1038/nchembio0807-438.
Background: In qHTS, concentration-response curves come from the screen itself.
For the compound `COc1ccc(-c2oc3c(CC=C(C)C)c(O)cc(O)c3c(=O)c2O)cc1`, the activity (max response) is -11%. Take `COC1CCC(N(C(=O)C2CCC(C)CC2)c2cc(C3=CCCCC3)sc2C(=O)O)CC1` (stereo not given): the activity (max response) was 0.0132%. Take `COc1cccc2c1CCCC2CCCN1CCN(C2CCCCC2)CC1` (stereo not given): the Potency was 22.4 µM (active).

For the compound `CCOC(=O)c1ccc(OCCN2C[C@H](O)[C@@H](O)[C@H](O)[C@H]2CO)cc1`, the activity (max response) is -1.86%. As to `C[C@@H](N)C1CCC(C(=O)Nc2ccncc2)CC1` (stereo not given in full), the activity (max response) is -5.19%.

Consider `Cc1ccc(O)c(C(CCN(C(C)C)C(C)C)c2ccccc2)c1` (stereo not given), for which the activity (max response) was 1.99%. As for `CN(C)c1ccc(C(=C2C=CC(=[N+](C)C)C=C2)c2ccc(N(C)C)cc2)cc1`, the Potency is 651 nM (active) and 1.58 µM (active). In the case of `CCOC(CN1CCN(CC(C)C(=O)c2ccccc2)CC1)c1ccccc1` (stereo not given), the activity (max response) is -8.86%.

As to `Cn1cnc(=N)c2[nH]cnc21`, the activity (max response) was 5.87%. Turning to `Nc1ccc(C(=O)O)c(O)c1`, the activity (max response) was 12.8%. Regarding `CN1CCC(c2c(O)cc(O)c3c(=O)cc(-c4ccccc4Cl)oc23)C1CO` (stereo not given), the Potency is 3.16 µM (active). As for `Cc1cc(I)ccc1Nc1c(C(=O)NOCC2CC2)cc(F)c(F)c1F`, the Potency was 3.16 µM (active). As for `CCCC(CCC)(C(=O)OCC)C(=O)OCC`, the activity (max response) was 12.5%. The same measure, in the same setting: in the case of `O=P(O)(O)C(O)(Cc1cccnc1)P(=O)(O)O` it was 11.3% and 10.6%; in that of `NC1CCN(c2nc3c(cc2F)c(=O)c(C(=O)O)cn3-c2ccc(F)cc2F)C1` (stereo not given), -6.92%. Regarding `O=C(Nc1cn[nH]c1-c1nc2ccc(CN3CCOCC3)cc2[nH]1)NC1CC1`, the Potency is 3.16 µM (active). In the case of `CC[C@H](C)C(=O)O[C@H]1C[C@@H](C)C=C2C=C[C@H](C)[C@H](CC[C@@H]3C[C@@H](O)CC(=O)O3)[C@H]21`, the activity (max response) was -5.87%. Same read-out and setting: for `O=C1C(=O)c2ccccc2C(O)=C1C1CCC(c2ccc(Cl)cc2)CC1` (stereo not given) the value was 9.49%; for `CCOCc1nc2c(N)nc3ccccc3c2n1CC(C)(C)O`, -23.1%; for `S=c1[nH]c2ccccc2s1`, 3%. On to `CC(=O)Nc1ccc(C(=O)NC(C)(C)C)cc1`, for which the activity (max response) is -16.7%.

With `CC1CCN(c2cc(N3CCN(C)CC3)ccc2NC(=O)c2cc(C#N)c[nH]2)CC1`, the activity (max response) was -21.1%. With `C=CC(=O)Nc1cc2c(Nc3ccc(F)c(Cl)c3)ncnc2cc1OCCCN1CCOCC1`, the Potency was 3.55 µM (active). For the compound `C=CC(=O)Nc1cccc(Oc2nc(Nc3ccc(N4CCN(C)CC4)cc3OC)ncc2Cl)c1`, the Potency was 8.91 µM (active). For `CC1(C)OC2=C(C(=O)c3ccccc3C2=O)[C@H](NCc2ccccc2)[C@@H]1O`, the Potency is 3.98 µM (active).

Turning to `C[C@]12CCC(=O)C=C1CC[C@@H]1[C@@H]2C(=O)C[C@@]2(C)[C@H]1CC[C@]2(O)C(=O)CO`, the activity (max response) is 7.27%. For `C[C@]12CCC(=O)C=C1CC[C@@H]1[C@@H]2[C@@H](O)C[C@@]2(C)[C@H]1CC[C@]2(O)C(=O)CO`, the activity (max response) was 8.55% and 7.07%. The same measure, in the same setting: in the case of `COc1ccccc1Oc1c(NS(=O)(=O)c2ccc(C(C)(C)C)cc2)nc(-c2ncccn2)nc1OCCO` it was -3.16%. For the compound `NC(Cc1ccc(Cl)cc1)C(=O)O` (stereo not given), the activity (max response) is -3.09%.

Turning to `CC(=O)OCC(COC(C)=O)OC(C)=O`, the activity (max response) was 3.85%. Consider `CNC[C@H](O)[C@@H](O)[C@H](O)[C@H](O)CO`, for which the activity (max response) is 1.47%. Consider `CN[C@@H]1C[C@H]2O[C@@](C)([C@@H]1OC)n1c3ccccc3c3c4c(c5c6ccccc6n2c5c31)C(=O)N[C@H]4O`, for which the Potency is 0.376 µM (active). Consider `C[C@@H]1[C@H](O)[C@@H](C)/C=C/C=C/C=C/C=C/C=C/C=C/C=C/[C@H](O[C@@H]2O[C@H](C)[C@@H](O)[C@H](N)[C@@H]2O)C[C@@H]2O[C@](O)(C[C@@H](O)C[C@@H](O)[C@H](O)CC[C@@H](O)C[C@@H](O)CC(=O)O[C@H]1C)C[C@H](O)[C@H]2C(=O)O`, for which the activity (max response) is -9.6%.

As for `C[C@H]1COCCN1c1cc(C2(S(=O)(=O)C3CC3)CC2)nc(-c2ccc(NC(=S)NCCO)cc2)n1`, the Potency is 0.316 µM (active). Consider `CCN1CCN(CC(=O)Nc2ccc(-c3cccc4c(=O)cc(N5CCOCC5)oc34)c3sc4ccccc4c23)CC1`, for which the Potency is 9 µM (active). With `COc1ccc2c(Oc3ccc(NC(=O)c4c(C)n(CC(C)(C)O)n(-c5ccccc5)c4=O)nc3)ccnc2c1`, the activity (max response) was -3.94%. For `NC(=O)C1(N2CCCCC2)CCN(CCCN2c3ccccc3CCc3ccc(Cl)cc32)CC1`, the Potency was 20.6 µM (active). On to `Cc1cc(C(C)(C)C)c(O)c(C)c1CC1=NCCN1`, for which the activity (max response) was -5.66% and -4.23%. As for `CCN(CC)CC(=O)Nc1c(C)cccc1C`, the activity (max response) was 2.91%. Regarding `Cc1nc(Nc2n[nH]c3c2CN(C(=O)N[C@H](CN(C)C)c2ccccc2)C3(C)C)c2sccc2n1`, the Potency was 3.16 µM (active).
